# Measured values as given in PubChem BioAssay AID1209 (Sanford-Burnham Center for Chemical Genomics, 2008).
# The campaign covered roughly 190,000 compounds. About 810 (0.43%) were called active. The sample holds actives, similar compounds and a random draw of the others, so the mix is not that of the screen. Rule as the data show it: active = inhibition above about 50%; inactive = the rest.
# Target: Mannose-6-phosphate isomerase (Homo sapiens) (UniProt P34949)
# Test: inhibitors of human PMI, primary screen, biochemical, fluorescence intensity, coupled assay (AID 1209);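 also: plate controls were DMSO vehicle for no effect and wells lacking substrate for full effect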
# Conditions: purified PMI enzyme, at 20 µM, stronger effect = higher value
# Mannose-6-phosphate isomerase (Homo sapiens), sequence (P34949 whole entry, looked up): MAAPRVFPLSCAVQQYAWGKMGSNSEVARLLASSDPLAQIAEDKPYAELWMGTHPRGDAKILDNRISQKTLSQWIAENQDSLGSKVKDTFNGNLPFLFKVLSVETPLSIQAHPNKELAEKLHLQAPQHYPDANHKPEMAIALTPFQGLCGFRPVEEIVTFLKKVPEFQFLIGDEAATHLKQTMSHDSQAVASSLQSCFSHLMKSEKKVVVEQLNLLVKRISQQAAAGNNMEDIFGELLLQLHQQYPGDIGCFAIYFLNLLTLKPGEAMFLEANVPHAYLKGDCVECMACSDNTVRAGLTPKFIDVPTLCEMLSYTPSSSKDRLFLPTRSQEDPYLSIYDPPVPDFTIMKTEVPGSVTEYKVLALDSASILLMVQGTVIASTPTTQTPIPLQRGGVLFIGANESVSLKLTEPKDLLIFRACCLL
row,Structure (SMILES),inhibition
1,Cc1ccc(N2C(=O)CC(SCC(=O)Nc3ccc(S(N)(=O)=O)cc3)C2=O)cc1 (stereo not drawn),16.8% (inactive)
2,Oc1ccc2ccccc2c1/C=N/n1cnnc1,15.7% (inactive)
3,Nc1ccc(N2CCCCC2)cc1N1CCCCC1,61.7% (active)
4,CCCCCCc1nc2c(=O)[nH]c3ccccc3c2o1,6.6% (inactive)
5,O=c1[nH]c2ccccc2c2ccccc12,3.2% (inactive)
6,Cc1ccc(C2=[N+]([O-])C3(CCCCC/C3=N\NC(N)=O)N(O)C2(C)C)o1 (stereo not drawn),-4.7% (inactive)
7,O=C(Nc1cccc(S(=O)(=O)Nc2ccccc2F)c1)c1ccc2ccccc2n1,70.4% (active)
8,C=CCn1c(SCC(=O)N2CCCCC2)nnc1-c1ccncc1,-1.3% (inactive)
9,CCC(=O)Nc1cccc(-n2nnnc2SCC(=O)N2CCCCC2)c1,-4.2% (inactive)
10,CN(C)/C=N/c1ncc(C(=O)c2ccc(Cl)cc2)s1,0.8% (inactive)
11,Cc1ccc(NCCC(=O)c2cccc([N+](=O)[O-])c2)c(C)c1,55.7% (active)
12,O=C(CCc1ccc(Oc2cc([N+](=O)[O-])cc([N+](=O)[O-])c2)cc1)N1CCCCCC1,5.7% (inactive)
13,Cc1ccc(SCc2ccc(C(=O)NCc3ccncc3)cc2)cc1,0.9% (inactive)
14,CCOC(=O)c1c(C)oc2c1c(C=NCCC(=O)O)c(O)c1ccccc12,77.4% (active)
15,O=C(NCCc1ccccc1)C1CCN(S(=O)(=O)N2CCC3(CC2)OCCO3)CC1,17.1% (inactive)
16,COc1ccc(S(=O)(=O)Nc2ccc(O)c(Sc3ncn[nH]3)c2)cc1,10.6% (inactive)
17,O=C(CCCOc1ccccc1)N1CCN(c2ccccn2)CC1,0.9% (inactive)
18,O=C(CN1CCCCC1)NCCNc1ccc(C(F)(F)F)cc1[N+](=O)[O-],3.9% (inactive)
19,COc1ccc(CC(=O)Nc2ccc(S(=O)(=O)NCC3CCCO3)cc2)cc1 (stereo not drawn),2.9% (inactive)
20,COc1cccc(C2CC(=O)N3CN(c4ccccc4F)CSC3=C2C#N)c1 (stereo not drawn),16% (inactive)
21,O=c1c(-c2ccc(O)cc2)coc2cc(OC3OC(CO)C(O)C(O)C3O)ccc12 (stereo not drawn),-7.2% (inactive)
22,CCCC(c1c(C)n(C)n(-c2ccccc2)c1=O)c1c(C)n(C)n(-c2ccccc2)c1=O,3.4% (inactive)
23,COc1ccc(NC(=O)Nc2ccccc2SC)c(OC)c1,16.5% (inactive)

row,Structure (SMILES),inhibition
1,c1ccc(OCc2nnc3n2N=C(c2ccccc2)CS3)cc1,47.7% (inactive)
2,Cc1cc(C)n(C(=O)c2c([N+](=O)[O-])c(C)nn2C)n1,1.5% (inactive)
3,Cc1nc2sc(C(c3cccc(F)c3)N3CC(C)OC(C)C3)c(O)n2n1 (stereo not drawn),-12.7% (inactive)
4,COCCNC(=S)Nc1ccc([N+](=O)[O-])cc1C,2% (inactive)
5,Cn1cnnc1SCC(=O)Nc1ccccc1F,-2% (inactive)
6,COc1ccc(CNC(=O)C/C(C)=N/NC(=O)Cc2ccc(OC)cc2)cc1,-4% (inactive)
7,CCCCc1nc2c(=O)[nH]c3ccccc3c2o1,0.8% (inactive)
8,O=C1CCNc2ccc(-c3ccccc3)cc21,3.1% (inactive)
9,Cc1c(Nc2nc(-c3ccc(Cl)cc3)cs2)c(=O)n(-c2ccccc2)n1C,20.6% (inactive)
10,COC(=O)C1CCN(C2CC(=O)N(c3cc(C)cc(C)c3)C2=O)CC1 (stereo not drawn),-1.3% (inactive)
11,COc1ccc(NS(=O)(=O)c2ccc(N3CCOCC3)c(NC(=O)c3ccccc3Cl)c2)cc1,-2.5% (inactive)
12,Cc1ccc(-n2c(C)n[nH]c2=S)cc1,11.4% (inactive)
13,COc1cc(CNC(C)(C)CO)cc(Br)c1OCc1ccc(Cl)cc1,5.6% (inactive)
14,COc1ccc(C(O)Cc2nc3ccccc3n2C)cc1OC (stereo not drawn),-8.6% (inactive)
15,Cc1cccc(-n2nnnc2SCC(=O)c2cc(C)n(Cc3ccco3)c2C)c1,-2.6% (inactive)
16,O=C(/C=C/c1ccccc1)Nc1cccc(C(=O)O)c1,8.9% (inactive)
17,O=C(Cn1cc(/C=N/NC(=O)c2ccccc2Br)c2ccccc21)Nc1ccc(F)cc1,5.7% (inactive)
18,COc1ccc2c(c1)-c1nc(/N=C/c3ccc(O)cc3)sc1CC2,80.2% (active)
19,Cc1ccc(NC(=O)c2ccc(N/N=C/c3cccc(O)c3)c([N+](=O)[O-])c2)cc1,5.1% (inactive)
20,CCOc1cc(/C=C2\C(=O)N(Cc3ccco3)C(C)=C2C(=O)OC)ccc1O,27.7% (inactive)
21,CCN(CC)Cc1c(O)ccc2c(=O)c(-c3ccc4c(c3)OCCO4)coc12,5.6% (inactive)
22,C/C(CC(=O)N1CCN(C=O)CC1)=N\NC(=O)c1cc2ccccc2cc1O,84.9% (active)
23,Cc1ccc(O)c(C=Nc2cc(C)ccc2O)c1,23.1% (inactive)

row,Structure (SMILES),inhibition
1,O=c1oc2c(O)c(O)cc3c(=O)oc4c(O)c(O)cc1c4c23,67.5% (active)
2,CC1=CC(=O)c2ccccc2C1=O,-57.7% (inactive)
3,O=C(Cc1csc(N2CCOCC2)n1)N/N=C/c1ccc(Cl)cc1Cl,4.7% (inactive)
4,CO[C@H]1C=CO[C@@]2(C)Oc3c(C)c(O)c4c(O)c(c5c(nc6cc(C)ccn65)c4c3C2=O)NC(=O)C(C)=CC=C[C@H](C)[C@H](O)[C@@H](C)[C@@H](O)[C@@H](C)[C@H](OC(C)=O)[C@@H]1C,13.9% (inactive)
5,Cc1ccc(CN2CCN(/N=C/c3cccnc3)CC2)cc1,17.9% (inactive)
6,CCOC(=O)C1=C(C)NC(=O)CC1c1cc2c(cc1[N+](=O)[O-])OCO2 (stereo not drawn),53.2% (active)
7,COc1ccc(S(=O)(=O)NCC(=O)N(CC(=O)NC(C)(C)C)Cc2cccs2)cc1,110% (active)
8,CCC(Sc1nc2ncnc(N)c2[nH]1)C(=O)O (stereo not drawn),64.8% (active)
9,O=S(=O)(Nc1cc(Sc2ncn[nH]2)c(O)c2ccccc12)c1ccccc1,99.3% (active)
10,COC(=O)c1ccc(Sc2ccc(C)cc2)c(N)c1,55% (active)
11,Cc1ccc(S(=O)(=O)NCC(=O)N(CC(=O)NC(C)(C)C)Cc2cccs2)cc1,-16% (inactive)
12,CCN1CCN(CCCNC(=O)C(=O)c2c(C)[nH]c3ccccc23)CC1,-6.7% (inactive)
13,COC(=O)c1sc2nc3c(cc2c1N)CCCC3,14.2% (inactive)
14,Cc1cccc2cc3c(nc12)SC(=NCC1CCCO1)N(Cc1ccco1)C3 (stereo not drawn),7.4% (inactive)
15,CN(C)c1ccc(/C=N/NC(=S)NCc2ccco2)cc1,-8% (inactive)
16,CCOc1cc2c(C#N)c(N3CCNCC3)nc(N)c2c(N)n1,65.4% (active)
17,O=C1NC(=O)/C(=C/c2ccc(O)cc2)S1,-8.7% (inactive)
18,O=c1cc(-c2ccc(O)c(O)c2)oc2c(C3O[C@H](CO)[C@@H](O)[C@H](O)[C@H]3O)c(O)cc(O)c12 (stereo partly drawn),51.9% (active)
19,CNC(=S)Nc1ccc2nc(C)c(C)nc2c1,2.5% (inactive)
20,NC1=NC(=Nc2ccc(Br)cc2)c2ccccc21,-7.2% (inactive)
21,O=C(NCCO)C1CCN(S(=O)(=O)c2ccc(F)cc2)CC1,10.2% (inactive)
22,CC(=O)Nc1cc2nn(-c3ccccc3)nc2cc1Cl,0.2% (inactive)
